# From PMC4336329 (PLoS ONE, 2015)
# Among all 310,000 compounds or so, about 14,000 (4.5%) showed an effect of 50% or more. The effect is printed as a negative number. For the sample, strong results were picked, then their nearest neighbours and some compounds at random.
# Biological target: human ether-à-go-go-related gene (hERG) potassium channel (human, UniProt Q12809)
# Test: primary screen, population patch clamp on CHO cells stably expressing hERG; higher = less effect of the substance
# 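Note: peak tail current of the secondary pulse compared with the same well before compound.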
# Chain of human ether-à-go-go-related gene (hERG) potassium channel (Q12809 whole entry, looked up): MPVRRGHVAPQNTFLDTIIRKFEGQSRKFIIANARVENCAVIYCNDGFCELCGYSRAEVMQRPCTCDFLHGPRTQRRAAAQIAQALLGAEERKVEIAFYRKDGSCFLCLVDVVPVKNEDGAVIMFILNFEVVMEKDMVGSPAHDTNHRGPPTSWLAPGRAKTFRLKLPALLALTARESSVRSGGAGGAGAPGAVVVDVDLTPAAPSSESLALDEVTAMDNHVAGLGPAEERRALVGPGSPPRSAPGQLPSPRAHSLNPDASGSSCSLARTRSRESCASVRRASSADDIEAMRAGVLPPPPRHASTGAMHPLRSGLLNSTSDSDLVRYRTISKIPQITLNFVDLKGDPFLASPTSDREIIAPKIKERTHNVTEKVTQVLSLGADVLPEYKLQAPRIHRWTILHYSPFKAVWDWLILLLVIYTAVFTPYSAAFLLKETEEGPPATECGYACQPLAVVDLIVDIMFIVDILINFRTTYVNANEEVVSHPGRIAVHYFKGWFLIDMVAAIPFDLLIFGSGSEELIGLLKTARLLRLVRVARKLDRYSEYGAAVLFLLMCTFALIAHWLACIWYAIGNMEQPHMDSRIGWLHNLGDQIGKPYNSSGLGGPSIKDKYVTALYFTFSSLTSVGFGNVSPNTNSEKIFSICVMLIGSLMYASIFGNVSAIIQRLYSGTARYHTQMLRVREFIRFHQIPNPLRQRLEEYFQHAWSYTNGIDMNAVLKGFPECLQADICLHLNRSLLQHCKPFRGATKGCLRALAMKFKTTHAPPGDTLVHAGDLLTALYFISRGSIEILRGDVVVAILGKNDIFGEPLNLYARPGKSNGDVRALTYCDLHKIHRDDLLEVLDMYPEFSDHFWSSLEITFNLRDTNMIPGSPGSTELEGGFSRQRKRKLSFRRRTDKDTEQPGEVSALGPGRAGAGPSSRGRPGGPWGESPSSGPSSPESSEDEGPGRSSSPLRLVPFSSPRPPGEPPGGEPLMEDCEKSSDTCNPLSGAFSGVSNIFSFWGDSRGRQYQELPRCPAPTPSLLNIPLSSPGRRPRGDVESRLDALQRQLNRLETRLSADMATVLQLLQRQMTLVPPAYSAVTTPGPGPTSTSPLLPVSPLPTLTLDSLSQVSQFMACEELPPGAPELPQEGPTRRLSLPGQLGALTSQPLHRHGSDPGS
row,SMILES,"hERG current change (%, negative = inhibition) at 10uM"
1,O=C(N/C(=C/c1ccco1)C(=O)N1CCCC1)c1cccs1,-0.326%
2,O=C(Nc1cc(Cl)ccc1Cl)c1noc2c1CCCC2,12.4%
3,Cc1ccc(-n2c(SCCN)nnc2-c2cccc(C)c2)cc1.O=C(O)C(=O)O,-38%
4,CC1CN(CC(=O)NC(C)c2ccccc2)CC(C)O1 (stereo not drawn),9.23%
5,COc1cc(C2/C(=C(\O)c3ccc4c(c3)CC(C)O4)C(=O)C(=O)N2c2nnc(C)s2)cc(OC)c1OC (stereo not drawn),9.14%
6,O=C(O)C[C@H]1c2cc(C(F)(F)F)ccc2S(=O)(=O)N1C1CCCCC1,30.3%
7,CC(C)C(=O)Nc1nnc(SCc2cccc(F)c2)s1,-8.88%
8,CCOC(=O)C1(Cc2ccccc2)CCCN(CCO)C1 (stereo not drawn),6.18%
9,CC(Nc1nc(N2CCCCC2)nc2ccccc12)c1ccccc1 (stereo not drawn),-63.6%
10,COc1ccc(/C=N\N2CCN(Cc3ccccc3Cl)CC2)cc1.Cl,-62.4%
11,CCOc1ccc(NC(=O)CSc2nnc(CNC(=O)c3ccco3)o2)cc1,-10.2%
12,COc1cc(C2NC(=O)CCC2[N+](=O)[O-])cc(OC)c1OC (stereo not drawn),29.6%
13,CCOc1ccccc1CN1CCN(CCCc2ccccc2)CC1CCO (stereo not drawn),-64.9%
14,Cc1ccc(S(=O)(=O)NNC(=O)C2CCCCC2)cc1,9.57%
15,CC(=O)c1ccc2c(c1)C1C(Cl)C(Sc3ccccc3[N+](=O)[O-])CC1C(c1ccccc1)N2 (stereo not drawn),15.1%
16,COc1ccc(S(=O)(=O)N(C)C)cc1NC(C)C(=O)Nc1cccc(C#N)c1 (stereo not drawn),-23.5%
17,O=C(OCC(=O)N1CCN(C(=O)c2ccco2)CC1)c1ccc(Cl)c(Cl)c1,-62.9%
18,COc1ccccc1C(=O)C1CCCN(C(=O)C2CCCC2)C1 (stereo not drawn),-6.06%
19,S=c1[nH]nc(CSCCOc2ccccc2)o1,8.24%
20,COc1ccc(C(=O)NC(C)C2CC3CCC2C3)cc1 (stereo not drawn),2.42%
21,COc1cccc(OC)c1OCCOCCN1CCN(C)CC1,20.8%

row,SMILES,"hERG current change (%, negative = inhibition) at 10uM"
1,O=C(CCN1CCN(Cc2ccccc2)CC1)Nc1cccc(Cl)c1,-70.6%
2,COc1ccc(CN2C3CCCC2CC(NC(=O)Nc2ccccc2C)C3)cc1 (stereo not drawn),-59%
3,CCN(CC)C(=S)Sc1c(-c2ccccc2)c2cc(Cl)ccc2[nH]c1=O,5.42%
4,O=C(CN1C(=O)NC2(CCCCC2)C1=O)N1CCN(S(=O)(=O)c2cccc(F)c2)CC1,-61.8%
5,COc1ccc(-c2nc(CSCC(=O)N3CCC(C(N)=O)CC3)c(C)o2)cc1OC,-0.184%
6,CCOC(=O)C1CCCN(Cc2ccc3c(c2)OCO3)C1 (stereo not drawn),-9.12%
7,COc1cc(O)c(C(CCN2CCCC(C)C2)c2cc(OC)c(OC)c(OC)c2)c(OC)c1 (stereo not drawn),5.07%
8,Cc1c(C(=O)N2CCN(S(C)(=O)=O)CC2)oc2ccccc12,3.49%
9,Cn1c(=O)c2c(nc(SCCN3CCOCC3)n2Cc2ccc(F)cc2)n(C)c1=O,-56%
10,Cc1cc(N2CCCC2)nc2ccccc12,-41.2%
11,CCNS(=O)(=O)c1ccc(CCC(=O)N2CCN(c3cccc(Cl)c3)CC2)cc1,-32.7%
12,Cc1cc(C(C)(C)C)oc1C(=O)OCC(=O)NC1CCCCC1,0.649%
13,CC1(C)CC(NC(=O)c2ccc(Cl)c(S(=O)(=O)N(Cc3ccccc3)c3ccccc3)c2)CC(C)(C)N1,-62.3%
14,COc1ccc(OCC(=O)N2CCN(C(=O)c3cccc(F)c3)CC2)cc1,-7.41%
15,CN(C)CCCN(C(=O)COc1ccccc1)c1nc2c(Cl)cccc2s1.Cl,-66.9%
16,Fc1ccccc1NC(=S)NN(Cc1ccccc1)c1ccccc1,-13.9%
17,Cc1nc2ncnn2c(C)c1CCC(=O)NCc1ccco1,-6.62%
18,Cc1cc(C)n2c3c(c(C#N)c2n1)CC(C)(C)OC3,2.81%
19,CN1C[C@H](CO)C=C2c3cccc4[nH]cc(c34)C[C@H]21,4.32%
20,COc1ccccc1-c1cc2nc(C)c(CCC(=O)NCc3ccco3)c(C)n2n1,-43.1%
21,CCOC(=O)c1c(CSc2ccccc2)n(C)c2cc(Br)c(OC)c(O)c12,16.2%

row,SMILES,"hERG current change (%, negative = inhibition) at 10uM"
1,COc1cc2ccccc2cc1C(=O)Nc1ccccc1N1CCN(S(C)(=O)=O)CC1,6.35%
2,Cl.c1ccc(-c2nc(NCc3ccco3)c3ccccc3n2)cc1,-33.4%
3,CN(C1=NS(=O)(=O)c2ccccc21)c1ccc(OC(=O)c2ccncc2)cc1,-9.07%
4,Cc1nn(Cc2cccc(F)c2)c(C)c1NC(=O)c1c([N+](=O)[O-])c(C)nn1C,-9.72%
5,CN1CCN(C(=O)C2=C[C@@H](c3ccccc3)C[C@@H](OCCCCO)O2)CC1,-6.11%
6,CCC(C)(C)NC(=O)CSc1nc(Cc2ccccc2)nc2ccccc12,11.5%
7,COc1ccc(CCNC(=S)NC(=O)c2cccc(Cl)c2)cc1OC,1.73%
8,O=C(c1cc(-c2ccc(Br)cc2)nc2ccccc12)N1CCC1,-44.4%
9,O=C(NCc1ccccc1)c1cc(S(=O)(=O)N2CCCCC2)ccc1N1CCOCC1,-20.1%
10,CC1CCc2c(nc3sc4c(c3c2N)CCCC4)C1 (stereo not drawn),-11.5%
11,Cc1cc(C(=O)Nc2c(F)cc(F)cc2Br)n(-c2ccccc2)n1,16%
12,Cc1sc(NC(=O)CN2CCN(c3ccccn3)CC2)c(C#N)c1C,2.51%
13,Cc1ccc(NC(=O)/C(=C/c2cccc(Br)c2)NC(=O)c2ccco2)cc1,-28.1%
14,O=C(NCc1ccco1)/C(=C\c1ccccc1)NC(=O)c1ccccc1,6.85%
15,Cn1cnc2cc(NC(=O)c3ccc(Cl)cc3)ccc21,-18.9%
16,O=C(NCCc1ccccc1)C(=S)N1CCCCC1,9.48%
17,Cc1ccc(S(=O)(=O)N2CCN(C(=O)COc3ccc(C)nc3[N+](=O)[O-])CC2)c(C)c1,-61%
18,COc1ccc(-c2cc3ccccc3n2CC(O)CN2CCN(CCO)CC2)cc1 (stereo not drawn),-29.9%
19,O=C(C1CCN(Cc2nc(-c3ccc(Cl)cc3)no2)CC1)N1CCOCC1,-61.9%
20,O=C(Nc1ccccc1)c1ccc(Nc2c([N+](=O)[O-])cc([N+](=O)[O-])c3ccccc23)cc1,6.49%
21,CCOC(=O)N1CCN(CC(=O)Nc2ccc(OC)cc2)CC1,-15.2%

row,SMILES,"hERG current change (%, negative = inhibition) at 10uM"
1,CC(C)(C)c1ccc(/C=C/C(=O)NCCCn2ccnc2)cc1,-46.5%
2,CN(C)CC/C=C1\c2cc(Cl)ccc2Sc2cc(F)c(F)cc21.Cl,1.25%
3,COc1cc(C)nc(N2CCC(C(=O)NC3CCCCC3)CC2)n1,-3.08%
4,Cc1ccc(-c2c(C(=O)N3CCOCC3)oc(=O)c3ccccc23)cc1,-17.8%
5,COc1ccc(S(=O)(=O)N(Cc2ccccc2)c2ccccc2C(=O)N2CCOCC2)cc1,-8.54%
6,CC(=O)c1ccc(S(=O)(=O)N2CCN(CC(=O)NC(=O)NC3CCCCC3)CC2)cc1,-16.8%
7,Cc1cc(NC(=O)c2ccc(Cl)cc2)n(-c2ccccc2)n1,-1.41%
8,NC(=O)CSc1nnnn1-c1ccccc1Cl,6.07%
9,Cc1cc(C)nc(NS(=O)(=O)c2ccc(NC(=O)CCN3C(=O)c4ccccc4C3=O)cc2)n1,3.74%
10,CCOc1ccccc1CNCC1CCCO1.Cl (stereo not drawn),11.5%
11,CCOC(=O)N1CCN(CC(=O)Nc2ccc([N+](=O)[O-])cc2C(=O)Nc2ccccc2F)CC1,-50.7%
12,COc1cccc(NC(=S)N(CCCN2CCOCC2)Cc2cn(C)c3ccccc23)c1,-10.7%
13,CN(C)c1ccc(NC(=O)CN2CCN(c3ccc(F)cc3)CC2)cc1,-4.56%
14,S=C(NCCCc1ccccc1)Nc1ccccc1Cl,2.38%
15,CCOc1ccc(NC(=O)N2CCC(n3nnc4ccccc43)CC2)cc1,-15.4%
16,C=CCSc1nnc(NC(=O)c2cccc(S(=O)(=O)N3CCOCC3)c2)s1,-11.1%
17,COc1ccc(CNc2nc3nc(-c4ccccc4)cc(=O)n3[nH]2)cc1OC,-13.1%
18,COc1ccc(CCNC(=O)C2CCN(C(=O)c3ccccc3)CC2)cc1,2.13%
19,Cc1c(NC(=O)CSc2nnc(N)s2)c(=O)n(-c2ccccc2)n1C,-10.4%
20,Cc1ccc(C(=O)NC2CCCN(c3ccc(C(F)(F)F)cn3)C2)cn1 (stereo not drawn),-2.75%
21,Cc1ccc(-n2cc(CN(C)CCc3cn[nH]c3)c(-c3cccc(C)c3)n2)cc1,-68%
